# From PubChem
# Shown is part of a subset that was picked to be rich in hits.
# Dicer processing – blocks human Dicer maturation of pre-miR-21. Q9UPY3. cat-ELCCA pre-miR-21 Dicer processing, chemiluminescence; stronger effect = higher value. z-score at 25 µM. 47,000 compounds, 6% hits. AID 1347074; in the data active = z-score above about 3, passing the limit was not always enough;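 also: plate controls were vehicle for no effect and no enzyme for full effect; higher signal means more uncleaved substrate so more Dicer inhibition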
# * marks the source's active call; other numbers are inactive results.
SMILES,Dicer processing
CC(C)OC(=O)COc1ccc2c(=O)c(Oc3ccccc3Br)coc2c1,-0.81
CC(=O)C(C)(C)OC(=O)NCCc1ccc(Cl)cc1,7.2*
Cn1ncc(Br)c1NC(=O)c1ccco1,-0.34
CN(C)/C=C/C=C/C=C/C(=O)c1ccc(Br)cc1,4.5*
NC1=Nc2cccc3cccc(c23)N1,26*
COc1cc(C2Nc3ccccc3NC3=C2C(=O)CC(c2ccccc2)C3)cc(Br)c1O (stereo not drawn),4.9*
O=C1ON=C(c2ccccc2)C1C=C1CCCC1 (stereo not drawn),4.2*
O=c1oc(-c2ccco2)nc2cc(Cl)ccc12,2.6
CCCSc1sc(C(=O)OC)c2c1C(=O)CC(C)(C)C2,-0.81
NC(=S)Nc1csc(C(F)(F)F)c1-c1ccccc1,3.3*
C#Cc1cccc(NC(=O)c2ccccc2)c1,-0.48
Cc1ccc(S(=O)(=O)N2CCCCC2)cc1-c1nnc2c3ccccc3c(C)nn12,1.1
CCOC(=O)NC1=C(C#N)C=Nc2ccccc2N1,23*
CCN(CC)CCOc1c(Br)ccc2c1sc1nc3n(c(=O)c12)CCC3,4.1*
COc1ccc(-c2nc(C#N)c(NC3CCCCC3)o2)cc1,-1.1
CCCOC(=O)C1=C(C)NC2=C(C(=O)CC(c3ccccc3)C2)C1c1ccc(C)cc1 (stereo not drawn),1.1
Cn1c(=O)[nH]c(=O)c2c1nc(NCCCO)n2CCCc1ccccc1,3.4*
COc1ccccc1/C=C/c1nc2cc(Cl)ccc2c(=O)o1,0.09
C=CCn1c2ccccc2c2nnc(SCC(=O)Nc3ccccc3OC)nc21,0.29
CC(C)(C)c1cc(NC(=O)Nc2ccc(Cl)cc2Cl)no1,-1.2
CCOC(=O)CN(C(=O)CSc1nc(C)cc(C)c1C#N)c1ccc(Cl)cc1,-0.02
Cc1ccc(C2CC(C(F)(F)F)n3ncc(C(=O)NCC4CCCO4)c3N2)cc1 (stereo not drawn),0.63
Fc1ccc(-c2csc3ncnc(NCCN4CCOCC4)c23)cc1,11
C(=N\Nc1nnc2c(n1)[nH]c1ccccc12)/c1ccc2c(c1)OCO2,-0.7
Cc1nc2ccccn2c1-c1csc(Nc2ccc(Cl)cc2)n1,7.1*
SMILES,Dicer processing
O=C(CSc1nccc(-c2cccs2)n1)c1cc(-c2ccc(Cl)c(Cl)c2)no1,4*
COC(=O)C1=C(C(=O)OC)SC(=C2C(=S)C(C)(C)N(C)c3ccc(C)cc32)S1,2.7
O=C(CCC(=O)OCC(=O)c1cccs1)Nc1cccc2cccnc12,4.3*
CCN(CC)S(=O)(=O)c1cc2c(c([N+](=O)[O-])c1)-c1c(cc(S(=O)(=O)N(CC)CC)cc1[N+](=O)[O-])C2=O,0.43
O=C(/C=C/c1ccccc1)O/N=C/c1ccc(Cl)cc1,0.27
CCn1c2ccccc2c2cc(NC(=O)CN3C(=O)c4ccccc4S3(=O)=O)ccc21,-1.5
Cn1c(-c2ccccc2)cnc1NCc1ccccc1O,1.9
COc1cc(C2C(C(=O)OCC3CCCO3)=C(C)NC3=C2C(=O)CC(C)(C)C3)cc(Cl)c1O (stereo not drawn),1.1
O=[N+]([O-])c1ccc(Oc2ccc(Cl)cc2C2CCCCC2)nc1,-1
Cc1[nH]n2c(=O)cc(-c3ccc(F)cc3)nc2c1-c1ccccc1,0.1
O=C(NCc1cccs1)c1cc2n(n1)C(C(F)(F)F)CC(c1ccc(F)cc1)N2 (stereo not drawn),1.2
CN(C)S(=O)(=O)N1CCc2ccccc2C1,4.9*
COc1cccc(-c2nc(=S)c3c(n2CCO)CCCC3)c1,-0.09
S=c1nn[nH]n1-c1cccc(Cl)c1,-0.08
CC(C)(C)OC(=O)NC(Cc1ccccc1)C(=O)NCc1ccccc1 (stereo not drawn),4.6*
C=CCOc1ccc(C2c3c(oc4ccccc4c3=O)C(=O)N2c2ccc(C)cn2)cc1OCC (stereo not drawn),2.3
C=C1SC(Nc2cc(C)cc(C)c2)=NC1(C)C,-0.06
Cn1c(Oc2ccc(F)cc2)nc2c1c(=O)n(Cc1ccccc1)c(=O)n2C,0.4
COc1ccccc1/C=C/c1nc2ccccc2n1C,-0.47
COc1ccc2c(c1)CCCN2C(=O)NC(=O)c1c(F)cccc1Cl,-0.99
CCc1ccc(-c2cc(O)cc3sc(=O)oc23)cc1,1.9
Cc1nc(-c2ccccc2OC(F)(F)F)[nH]c(=O)c1Cl,1.9
CCCOC(=O)C1=C(C)NC2=C(C(=O)CC(C)(C)C2)C1c1ccc(N(CC)CC)cc1 (stereo not drawn),0.92
Fc1ccc(N=C/C=C/C=C/Nc2ccc(F)cc2)cc1,3.1*
CCOC(=O)c1cnc2c(C)cc(C)cc2c1Nc1ccc(N(C)C)cc1,2.9
SMILES,Dicer processing
O=C(O)/C=C(/Sc1ccccc1)C(=O)O,-0.71
CCCCc1nc(SCC(=O)NC2CCCCC2)n[nH]1,0.32
CSC(=S)N(C)NC(=O)Nc1c(-c2c(Cl)cccc2Cl)noc1C,-0.93
CN(C)/C=C/C(=O)c1ccc(C#N)cc1,0.35
CCN(CC)C(=S)Oc1ccc(Br)cc1C(=O)Nc1cc(Cl)cc(Cl)c1,-0.18
CC(NC(=S)Nc1ccc(Oc2ccc(Cl)cc2)cc1)c1ccccc1 (stereo not drawn),3.9*
O=C1CSC(c2cccnc2)N1c1ccc(-c2csnn2)cc1 (stereo not drawn),-1.7
c1ccc2[nH]c(-c3ccc(-c4nc5ccccc5o4)cc3)nc2c1,0.34
CC1(C(=O)O)C2C=CC3(CN(Cc4ccccc4)C(=O)C31)O2 (stereo not drawn),2.6
Cc1c(NC(=O)C2CC(c3cccc(Br)c3)=NO2)c(=O)n(-c2ccccc2)n1C (stereo not drawn),-0.54
CCOCCOC(=O)CSc1ncnc2sc(C)c(C)c12,-0.04
COc1ccccc1C1=NOC(COC(=O)c2ccc3ccccc3n2)C1 (stereo not drawn),-1.3
Cc1cccc(-c2ncc(S(=O)(=O)C(C)(C)C)c(N)n2)c1,-0.51
Cc1cccn2cc(-c3cccc(S(=O)(=O)N4CCCC4)c3)nc12,-0.04
c1ccc2c(CN3CCN(Cc4ccncc4)CC3)c[nH]c2c1,0.38
Cn1nccc1NC(=O)c1nccnc1C(=O)O,-0.01
CC1(C)NC(=O)N(Cc2ccccc2)C1=O,-0.41
COc1ccc(-c2cc3ccccc3c(=O)o2)cc1,-0.62
CCOc1ccc(Br)cc1S(=O)(=O)NCc1ccc2c(c1)OCO2,0.22
CCOc1ccccc1C1Nc2ccccc2NC2=C1C(=O)CC(c1ccc3c(c1)OCO3)C2 (stereo not drawn),1.3
C1CCc2nnnn2CC1,0.28
C=CCNc1nc2c(c(=O)[nH]c(=O)n2C)n1CCO,0.25
COc1ccc(-c2cn3cc(-c4cccc(Cl)c4)nc3n2C)cc1,-0.91
CCOC(=O)/C(C#N)=C/C=C(/c1ccc(Cl)cc1)N1CCOCC1,0.23
CCOC(=O)COc1ccc2c(-c3ccccc3)cc(=O)oc2c1,1.1
SMILES,Dicer processing
CCN1CCN(c2nc3c(c(=O)n(C)c(=O)n3C)n2CC(O)c2ccccc2)CC1 (stereo not drawn),-1.6
CCCc1ccc(NCN2C(=O)c3ccccc3C2=O)cc1,2.2
CSc1nc2ccccc2n1CCOc1ccc(Cl)cc1,0.23
CSc1ccc(C2C(C(=O)OCCOc3ccccc3)=C(C)NC3=C2C(=O)CC(C)(C)C3)cc1 (stereo not drawn),2.9
O=C(O)c1ccc2nc(-c3cccc(-c4nc5ccc(C(=O)O)cc5[nH]4)c3)[nH]c2c1,-0.63
CN(C)CCCOC(=O)c1cc2ccccc2o1,0.59
CC(=O)C(Sc1nnnn1-c1ccccc1)C(C)=O,-0.44
CCCSc1nnc2c3ccccc3n(CC)c2n1,1.1
CN(C1CC2C=CC1C2)S(=O)(=O)c1cc(Cl)sc1Cl (stereo not drawn),-1.7
CC1(C)CC(=O)C2=C(C1)c1c(ccc3ccccc13)NC2c1ccccc1 (stereo not drawn),3
COc1ccc(Cn2c(=O)c3[nH]cnc3n(-c3cc(S(C)=O)ccc3C)c2=O)cc1 (stereo not drawn),-0.71
